Rows were chosen to be rich in hits. Some 8.1% of all compounds tested hit in one or more screens of this group.
MCF10A rereplic: induces DNA re-replication in MCF 10a normal breast cells; MCF 10A DNA re-replication, Hoechst nuclear intensity, 48 h; Potency, µM (doses to about 46.1 µM), inactives show top-dose activity, positive = re-replication, hits mostly activators; actives 2.9% (n = 350,000); AID 624296; also: % of control where 0% means no effect; nearly all actives have a fitted effect of over 50% in size
KB-V1 MDR tox: KB-V1 MDR subline cytotoxicity | KB-V1 MDR cells viability, CellTiter-Glo, 72 h | Potency, µM (series often up to 46.1 µM), hits mostly cytotoxic | actives 3.4% (n = 400,000); also: % is scaled to controls: 0 for no effect and ±100 for the full control effect; nearly all actives have a fitted effect of over 60% in size
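KB-V1 cells (P-gp-expressing MDR subline of KB-3-1) in phenol-red-free DMEM with 10% FBS were exposed to library compounds over a concentration series for 72 h at 37 degrees C. Viability read by CellTiter-Glo luminescence; concentration-effect curves fitted after normalization.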
SW480 rereplic: induces DNA re-replication in SW480 colon adenocarcinoma cells; Potency, µM (titrated, usually from 46.1 µM), for the others: at the highest dose re-replication activation, most hits filed as activators; SW480 DNA re-replication, Hoechst DNA content imaging, 48 h; actives 1.8% (n = 340,000); AID 624297; also: % of control where 0% means no effect; nearly all actives have a fitted effect of over 55% in size
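Readout is total intensity of Hoechst-stained nuclei, excited at 405 nm and collected at 500-530 nm. Compound treatment lasted 48 hr at 37 C in 5% CO2 before staining.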
KB-3-1 tox: kills parental KB-3-1 adenocarcinoma cells; actives 1.4% (n = 400,000); KB-3-1 viability, CellTiter-Glo ATP luminescence, 72 h; Potency, µM (series often up to 46.1 µM), usual class: cytotoxic; also: % is scaled to controls: 0 for no effect and ±100 for the full control effect; nearly all actives have a fitted effect of over 60% in size
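Here the drug-naive KB-3-1 line serves as comparator for MDR sub-line selectivity; cells received compound titrations, 72 h at 37 °C, then CellTiter-Glo readout.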
ELG1 repair inh: blocks ELG1-dependent DNA repair in HEK293T cells | HEK293T ELG1-luciferase reporter, luminescence, 16 h; DNA damage induced by 5-fluorouridine | Potency, µM (highest dose often 46.1 µM), for the others: top-dose activity change, negative = inhibition, most hits filed as inhibitors | actives 2.3% (n = 330,000) | AID 504467; also: % is scaled to controls: 0 for no effect and ±100 for the full control effect; nearly all actives have a fitted effect of over 55% in size
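HEK293T cells expressing luciferase-tagged ELG1 (2,000/well) received 5-Fluorouridine plus compound or DMSO for 16 hr at 37 °C. Luciferase was read by ONE-Glo luminescence after 30 min at room temperature.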
Numbers without * were called inactive; i = inactive; ? = inconclusive; . = no result shown. Calls follow the shape of the dose curve; as a rule, active = well fitted curve in the direction sought with a large enough effect; inconclusive = small, poorly fitted or top-dose-only effect, or another doubt; inactive = no such curve, though single readings can be large; an effect the other way counts as inactive or inconclusive. Potency is read from the fitted curve at half-maximal effect.

SMILES	MCF10A rereplic	KB-V1 MDR tox	SW480 rereplic	KB-3-1 tox	ELG1 repair inh
CC(C)c1cccc(C(C)C)c1NC(=O)OC1CCCCC1	.	i	.	i	.
CCN(CC)C(=O)c1cccc(NC(=O)CC23CC4CC(CC(C4)C2)C3)c1	?	?	4%	i	-12%
CCn1c(O)c(N=N)c2ccccc21	-10%	i	-7%	i	?
CC(=O)N/N=C(\C)c1ccc2c(c1)OCCO2	-4%	23µM*	-7%	?	?
O=S(=O)(c1ccc(NC(=S)N/N=C/c2c3ccccc3cc3ccccc23)cc1)N1CCOCC1	?	?	13µM*	3.7µM*	?
CSCCC(C(=O)NCc1ccccc1)n1c(C2CCN(C(C)=O)CC2)nc2ccccc21 (stereo not drawn)	.	i	.	?	.
Cc1cc[n+](-c2ccccc2)c2ccccc12	-3%	i	-1%	?	10µM*
CC(=O)N1CCN(c2cccc(Nc3nn4c(=O)c5ccccc5nc4s3)c2)CC1	.	i	.	i	.
COc1ccc(S(=O)(=O)N2CCc3ccccc32)cc1OC	9%	i	11%	?	-7%
CN(C)c1ccc(NC(=O)/C=C/c2c(Cl)cccc2Cl)cc1	16µM*	13µM*	6%	?	?
Cc1ccc(C)c(Sc2ccc(NC(=O)CCN3C(=O)NC4(CCCC4)C3=O)cc2)c1	23µM*	i	6%	i	?
COc1cc(S(=O)(=O)O)c(C)cc1N=Nc1c(O)ccc2cc(S(=O)(=O)O)ccc12	.	i	.	i	.
O=C(N/N=C/c1cc(Br)cc(Br)c1O)c1cccc(N2CCCC2=O)c1	?	i	8.2µM*	?	?
COc1cccc(C2=NOC(C(=O)NCc3ccccc3)C2)c1 (stereo not drawn)	1.6µM*	?	?	12µM*	15%
COc1ccc(N2Cc3cccc(C(=O)Nc4ccc(Cl)cc4)c3C2=O)cc1	.	i	.	i	.
Cc1cc(C)c(C(=O)COC(=O)c2cc([N+](=O)[O-])ccc2N2CCOCC2)cc1C	4%	18µM*	-3%	i	7%
COc1cc(C=O)ccc1OC(=O)Nc1ccccc1	0%	i	3%	i	.
COc1ccc2[nH]cc(CCNC(=O)c3ccc4ccccc4n3)c2c1	15µM*	i	-64%	i	?
CCc1cccc(NC(=O)c2cc3c(=O)oc4ccc(C)cc4c3s2)c1	.	i	.	i	.
O=C(c1ccc(Cn2c(=S)[nH]c3ccccc3c2=O)cc1)N1CCN(c2ccccn2)CC1	?	?	?	i	10µM*
O=C(OCC(=O)N1CCN(C(=O)c2ccco2)CC1)c1ccc(Cl)nc1	-1%	i	0%	i	0%
O=c1c(Cl)c(NCc2ccco2)cnn1C12CC3CC(CC(C3)C1)C2	?	i	-6%	i	?
CN(C)CCNc1ncnc2ccc(-c3ccc4c(c3)OCO4)cc12	.	i	.	i	.
Cc1c(C(=O)N2CCCCC2)c(S(=O)(=O)NCCc2ccc(S(N)(=O)=O)cc2)c(C)n1C	-2%	?	1%	?	2%
C=C1[C@@H](O)[C@@H]2O[C@]3(CC[C@H](/C=C/[C@@H](C)[C@@H]4CC(C)=CC5(O[C@H](C[C@@](C)(O)C(=O)OC)CC[C@H]5O)O4)O3)CC[C@H]2O[C@@H]1[C@@H](O)C[C@H](C)[C@H]1OC2(CCCCO2)CC[C@H]1C (stereo partly drawn)	?	18µM*	?	?	?
SMILES	MCF10A rereplic	KB-V1 MDR tox	SW480 rereplic	KB-3-1 tox	ELG1 repair inh
Cc1ccc(-c2cc3onc(-c4ccccc4)c3c(=O)n2C)cc1	-17%	?	-11%	?	?
Cc1cc(/C=N/NC(N)=S)c(C)n1-c1ccc(Br)cc1	?	?	11%	i	?
CCCC(C)c1nnc(NC(=O)C2CCCO2)s1 (stereo not drawn)	5.2µM*	i	21µM*	i	?
CCCCn1c(SCC(=O)N2c3ccccc3Sc3ccccc32)nc2c1c(=O)n(C)c(=O)n2C	20%	15µM*	?	16µM*	?
COC(=O)/C(=C/c1ccccc1)NC(=O)c1ccco1	10%	i	-2%	i	-8%
O=c1c(-c2cc3ccccc3o2)[n+]([O-])c2ccccc2n1OCc1ccccn1	?	3.7µM*	2%	i	?
CC(=O)Nc1ccc(NC(=O)CN(C)S(=O)(=O)c2ccc3c(c2)CCC(=O)N3)cc1	9%	i	-11%	i	14%
COc1ccc(Cl)cc1C(=O)Nn1c(-c2cccs2)nc2ccccc2c1=O	?	i	?	i	6.5µM*
O=C(Nc1nc2ccccc2[nH]1)c1ccc(Cl)cc1	4%	?	-1%	?	?
CCCCN(C)Cc1c(O)ccc2c(-c3ccccc3)cc(=O)oc12	-2%	10µM*	-17%	?	3%
COc1ccc2[nH]c(=O)c(C(c3nnnn3C(C)(C)C)N(Cc3ccco3)CC3CCCO3)cc2c1 (stereo not drawn)	25%	i	7.3µM*	i	28%
Cc1nnc(NC(=O)c2nc(S(=O)(=O)Cc3ccccc3C)ncc2Cl)s1	2.6µM*	?	?	?	21µM*
Cc1ccc(C(C)C)c(OCc2ccc(-c3nnco3)cc2)c1	23µM*	i	9%	i	?
COc1cccc(S(=O)(=O)Nc2ccc(C(=O)Nc3ccncc3)cc2)c1	?	21µM*	1%	?	?
Cc1cccc(/C=N/NC(=O)c2ccc(NC(=O)c3ccc(Cl)cc3)cc2)n1	7%	i	0%	?	1%
CN1CCN(/C=N/c2c(C#N)cnn2Cc2ccccc2)CC1	-2%	10µM*	-4%	i	-14%
Fc1ccc(Oc2nc(-c3ccccn3)nc3ccccc23)cc1	?	?	63%	i	?
CSc1nnc(-c2ccccc2)o1	-1%	i	-3%	i	?
C[C@@H]1CN([C@@H](C)CO)C(=O)CCCn2nncc2CO[C@H]1CN(C)S(=O)(=O)c1ccc(F)cc1	.	?	.	i	.
CCOc1ccc(-n2c(C)nc3cc(C(=O)NCc4ccc5c(c4)OCO5)ccc32)cc1	18%	13µM*	2%	?	-1%
N=c1c(C(=O)NCCc2ccccc2)cc2c(=O)n3ccccc3nc2n1CCCN1CCOCC1	?	?	5.2µM*	i	5%
COc1ccc(/C=C2\C=Cc3ccccc32)cc1	.	i	.	?	.
Cc1cc(C(=O)C(C)OC(=O)c2ccc(NC(=O)CC#N)cc2)c(C)n1-c1ccc(OC(F)F)cc1 (stereo not drawn)	6%	18µM*	22%	2.9µM*	24%
Clc1ccc2[nH]c3c(N4CCC5(CC4)OCCO5)ncnc3c2c1	21µM*	16µM*	?	15µM*	?
N#CC1=C(SCC(=O)c2ccc(Cl)cc2)NC2=C(C(=O)CCC2)C1c1ccco1 (stereo not drawn)	11µM*	i	?	?	?

High-throughput results from PubChem BioAssay.
